Measured values published in PubChem BioAssay.
Unmarked numbers belong to inactive results. For some of these results: Entries with a potency or affinity are not part of this list. The source made the active and inactive calls. Unless noted, how the calls were made is not given here.

Columns and labels:
[1] = antimalarial activity against Dd2 strain (AID 2302;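 active means growth inhibition above 50% at the single 2 µM test dose, taken to imply half-maximal potency below 2 µM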;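 further: 0% = DMSO untreated growth and 100% = chloroquine plus artemisinin killed control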); conditions: P. falciparum Dd2 in RBCs, LDH growth readout, 72 h; at 2 µM; stronger effect = higher value
[2] = human hepatoma cell viability loss – ATP luminescence, cytotoxicity control for P. falciparum antimalarial project, primary screen (AID 2303;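 active means inhibition above 50%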;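 further: 0% = DMSO wells and 100% = digitonin-killed cells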); conditions: HepG2 viability, 24-48 h, at 10 µM, stronger effect = higher value
[3] = molecular target: L-lactate dehydrogenase (Plasmodium falciparum (isolate CDC / Honduras)) (UniProt Q27743); test: PfLDH activity inhibition – cell lysate, 3D7 strain, counter-screen for P. falciparum growth inhibition project (AID 2304);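 further: 0% = vehicle and 100% = reference inhibitor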; conditions: P. falciparum 3D7 crude extract, LDH APAD/NBT absorbance; at 2 µM; stronger effect = higher value
L-lactate dehydrogenase (Plasmodium falciparum (isolate CDC / Honduras)), sequence (Q27743 whole entry, looked up): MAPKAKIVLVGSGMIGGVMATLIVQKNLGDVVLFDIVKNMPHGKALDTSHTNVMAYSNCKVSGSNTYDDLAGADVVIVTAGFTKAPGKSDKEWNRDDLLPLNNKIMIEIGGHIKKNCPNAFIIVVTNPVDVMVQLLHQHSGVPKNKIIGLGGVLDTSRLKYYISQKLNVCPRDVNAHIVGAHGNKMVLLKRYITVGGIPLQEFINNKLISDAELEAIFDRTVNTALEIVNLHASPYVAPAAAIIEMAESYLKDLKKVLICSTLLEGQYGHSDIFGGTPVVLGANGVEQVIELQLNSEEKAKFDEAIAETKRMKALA

[4] = inhibition of 3D7 malaria parasite growth – strain 3D7 (AID 2306);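 further: 0% = DMSO wells and 100% = chloroquine plus artemisinin control wells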; conditions: P. falciparum 3D7 erythrocytic growth, LDH absorbance, 72 h; at 2 µM; stronger effect = higher value
[5] = molecular target: Calcium-dependent protein kinase 1 (Plasmodium falciparum (isolate 3D7)) (UniProt P62344); test: PfCDPK1 kinase inhibitors, biochemical, TCAMS library (AID 1159585; cut-off not given, nearly all actives have IC50 up to about 0.98 µM;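 further: inhibitors leave more ATP so luminescence rises with inhibition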); conditions: recombinant PfCDPK1, Kinase-Glo ATP depletion luminescence
Calcium-dependent protein kinase 1 (Plasmodium falciparum (isolate 3D7)), sequence (P62344 whole entry, looked up): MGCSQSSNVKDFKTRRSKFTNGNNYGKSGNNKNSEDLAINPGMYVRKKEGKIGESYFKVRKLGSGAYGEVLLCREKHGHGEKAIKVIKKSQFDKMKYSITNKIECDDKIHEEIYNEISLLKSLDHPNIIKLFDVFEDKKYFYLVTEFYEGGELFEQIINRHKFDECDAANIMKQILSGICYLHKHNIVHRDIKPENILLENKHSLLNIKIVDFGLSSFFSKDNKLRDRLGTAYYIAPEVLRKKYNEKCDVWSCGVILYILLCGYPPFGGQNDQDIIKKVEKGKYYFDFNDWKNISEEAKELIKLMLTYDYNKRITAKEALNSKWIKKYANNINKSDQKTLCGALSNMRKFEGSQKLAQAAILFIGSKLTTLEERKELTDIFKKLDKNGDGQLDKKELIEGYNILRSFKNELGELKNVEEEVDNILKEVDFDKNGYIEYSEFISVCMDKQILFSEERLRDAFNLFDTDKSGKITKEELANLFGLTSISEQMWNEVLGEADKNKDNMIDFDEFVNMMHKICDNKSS

[6] = molecular target: Plasmodium falciparum protein kinase 6 (PK6, PF3D7_1337100) (UniProt Q8IDW1); test: PfPK6 kinase inhibitors, biochemical, TCAMS library (AID 1159586); conditions: recombinant PfPK6, Kinase-Glo ATP depletion luminescence
Plasmodium falciparum protein kinase 6 (PK6, PF3D7_1337100), sequence (Q8IDW1 1-305): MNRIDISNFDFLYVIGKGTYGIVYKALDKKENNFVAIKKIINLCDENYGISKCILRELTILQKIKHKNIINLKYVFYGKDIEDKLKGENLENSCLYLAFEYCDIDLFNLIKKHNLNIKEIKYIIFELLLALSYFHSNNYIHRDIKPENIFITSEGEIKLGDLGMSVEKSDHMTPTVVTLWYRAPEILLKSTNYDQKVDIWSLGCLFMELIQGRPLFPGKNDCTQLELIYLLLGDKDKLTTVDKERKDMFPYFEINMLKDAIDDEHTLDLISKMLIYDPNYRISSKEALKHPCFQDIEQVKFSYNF

[7] = molecular target: Protein kinase 7 (PK7), Plasmodium falciparum 3D7 (PF3D7_0213400) (UniProt Q7YTF7); test: inhibition of Plasmodium PK7 catalytic activity – biochemical, TCAMS antimalarial set, Kinase-Glo luminescence (AID 1159587); conditions: recombinant PfPK7, Kinase-Glo ATP depletion luminescence
Protein kinase 7 (PK7), Plasmodium falciparum 3D7 (PF3D7_0213400), sequence (Q7YTF7 1-343): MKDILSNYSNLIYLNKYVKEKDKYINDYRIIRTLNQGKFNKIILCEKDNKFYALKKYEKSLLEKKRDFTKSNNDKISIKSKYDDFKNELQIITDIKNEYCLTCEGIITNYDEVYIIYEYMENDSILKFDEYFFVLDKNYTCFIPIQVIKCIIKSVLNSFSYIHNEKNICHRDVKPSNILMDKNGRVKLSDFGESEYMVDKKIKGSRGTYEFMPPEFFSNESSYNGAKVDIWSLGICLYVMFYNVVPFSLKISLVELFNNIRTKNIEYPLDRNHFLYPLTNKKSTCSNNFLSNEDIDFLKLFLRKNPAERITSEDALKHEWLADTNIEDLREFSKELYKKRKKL

[8] = molecular target: Calcium-dependent protein kinase 4 (Plasmodium falciparum (isolate 3D7)) (UniProt Q8IBS5); test: PfCDPK4 kinase inhibitors, biochemical, TCAMS library (AID 1159588; cut-off not given, nearly all actives have IC50 up to about 0.91 µM); conditions: recombinant PfCDPK4, Kinase-Glo ATP depletion luminescence
Calcium-dependent protein kinase 4 (Plasmodium falciparum (isolate 3D7)), sequence (Q8IBS5 whole entry, looked up): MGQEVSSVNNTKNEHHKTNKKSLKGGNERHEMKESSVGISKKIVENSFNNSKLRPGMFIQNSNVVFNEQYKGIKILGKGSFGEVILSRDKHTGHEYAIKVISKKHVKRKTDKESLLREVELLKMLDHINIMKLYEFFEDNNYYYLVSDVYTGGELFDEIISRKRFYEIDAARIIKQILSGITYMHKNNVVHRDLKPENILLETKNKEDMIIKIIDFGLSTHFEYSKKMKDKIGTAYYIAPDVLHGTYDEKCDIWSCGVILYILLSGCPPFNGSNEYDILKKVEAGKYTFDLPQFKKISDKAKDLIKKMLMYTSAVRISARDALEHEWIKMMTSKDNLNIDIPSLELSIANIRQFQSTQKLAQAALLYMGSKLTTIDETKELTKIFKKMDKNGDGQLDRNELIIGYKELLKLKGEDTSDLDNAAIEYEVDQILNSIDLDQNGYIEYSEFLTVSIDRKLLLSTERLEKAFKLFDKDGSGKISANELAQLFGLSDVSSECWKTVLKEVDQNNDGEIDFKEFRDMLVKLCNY

Row | Structure (SMILES) | growth inhibition [1] | inhibition [2] | inhibition [3] [%] | growth inhibition [4] | outcome [5] | outcome [6] | outcome [7] | outcome [8]
1 | OC1CCCN(Cc2ccc(-c3ccc(-c4nc5ccccc5[nH]4)cc3)cc2)C1 (stereo not drawn) | 77% (active) | 46% | -4 | 100% (active) | inactive | inactive | inactive | inactive
2 | Cc1nc2ccc(Nc3nccc(-c4c(-c5cccc(NC(=O)c6c(F)cccc6F)c5)nn5ccccc45)n3)cc2nc1C | 45% | 55% (active) | 0 | 91% (active) | inactive | inactive | inactive | inactive
3 | COc1ccc(CCON2C(N)=NC(N)=NC2(C)C)cc1OC | 93% (active) | 64% (active) | 2 | 96% (active) | inactive | inactive | inactive | inactive
4 | Nc1cccc(CNCc2ccc(-c3ccc(-c4nc5ccc(C(F)(F)F)cc5[nH]4)s3)cc2)c1 | 98% (active) | 28% | -2 | 102% (active) | inactive | inactive | inactive | inactive
5 | O=C(Cc1ccsc1)NCC(c1ccccc1Cl)c1c[nH]c2ccccc12 (stereo not drawn) | 71% (active) | 0% | -1 | 86% (active) | inactive | inactive | inactive | inactive
6 | CNCCNCc1cccc(-c2cccc(-c3nc4ccc(F)cc4[nH]3)c2)c1 | 15% | 20% | -2 | 98% (active) | inactive | inactive | inactive | inactive
7 | CC(C)(C)c1cc(C(=O)Nc2ccc(C(=N)N)cc2)c(O)c(C(C)(C)C)c1 | 88% (active) | 4% | -2 | 101% (active) | inactive | inactive | inactive | inactive
8 | COc1ccc(-c2cc(C(=O)N3CCc4ccccc43)c3ccccc3n2)cc1OC | 48% | 5% | 3 | 85% (active) | inactive | inactive | inactive | inactive
9 | Cc1ccc(C)c(CC(=O)N2CCC(n3c(C)nc4ccc(F)cc43)CC2)c1 | 99% (active) | -2% | 1 | 100% (active) | inactive | inactive | inactive | inactive
10 | CCc1cc2c(cc1OCCN(C)C)N(C(=O)Nc1ccc(-c3ccncc3)c(Cl)c1)CC2 | 7% | 18% | -1 | 95% (active) | inactive | inactive | inactive | inactive
11 | O=C(Nc1cccc(CN2CCN(C(=O)c3cccc(Cl)c3)CC2)c1)c1ccco1 | 94% (active) | 7% | 2 | 96% (active) | inactive | inactive | inactive | inactive
12 | O=C(Nc1cccc(-c2nn3ncccc3c2-c2ccnc(Nc3cccnc3)n2)c1)c1c(F)cccc1F | 70% (active) | 5% | -2 | 96% (active) | inactive | inactive | inactive | inactive
13 | Nc1c2c(nc3ccc(C(=O)Nc4cc(I)c(O)c(I)c4)cc13)CCCC2 | 64% (active) | 14% | 0 | 96% (active) | inactive | inactive | inactive | inactive
14 | COc1cc(OC)nc(C(Sc2ccc(NC(=O)c3cccs3)cc2)c2ccccc2)n1 (stereo not drawn) | 96% (active) | 7% | -1 | 97% (active) | inactive | inactive | inactive | inactive
15 | CN(C)c1cccc2c1nc(-c1ccco1)n2CC1CCCN1 (stereo not drawn) | 46% | -1% | 6 | 86% (active) | inactive | inactive | inactive | inactive
16 | FC(F)(F)COc1c(CCNCCCCNCCc2ccc3ccccc3c2OCC(F)(F)F)ccc2ccccc12 | 97% (active) | 99% (active) | -3 | 101% (active) | inactive | inactive | inactive | inactive
17 | COc1cc(C(F)(F)F)nc2c(CNCCCNc3cc(=O)c4ccccc4[nH]3)scc12 | 16% | -7% | -2 | 92% (active) | inactive | inactive | inactive | inactive
18 | CN(C)CCCOc1cccc(NC(=O)Nc2ccc(-c3ccccc3)cc2)c1 | 14% | 9% | -8 | 91% (active) | inactive | inactive | inactive | inactive
19 | CC(C)(C)c1nn(-c2ccccc2)c2[nH]c(=O)c(CNCc3ccccc3)cc12 | 91% (active) | 5% | 2 | 90% (active) | inactive | inactive | inactive | inactive
20 | Cc1cc(N2CCNCC2)c2cc(NC(=O)Nc3ccc(Cl)c(Cl)c3)ccc2n1 | 86% (active) | 23% | -2 | 100% (active) | inactive | inactive | inactive | inactive
21 | COc1ccc(C=NNc2nc3ccccc3[nH]2)cc1O | 13% | 15% | 0 | 95% (active) | inactive | inactive | inactive | inactive

Row | Structure (SMILES) | growth inhibition [1] | inhibition [2] | inhibition [3] [%] | growth inhibition [4] | outcome [5] | outcome [6] | outcome [7] | outcome [8]
22 | CCCc1cn2c3c(cc(C(=O)N[C@@H](Cc4ccccc4)[C@H](O)CNC4CCOCC4)cc13)N(CC)S(=O)(=O)CC2 | 98% (active) | 2% | -2 | 97% (active) | inactive | inactive | inactive | inactive
23 | COc1ccc2c(NN=CC=Cc3ccccc3)ccnc2c1 | 100% (active) | 9% | 4 | 100% (active) | inactive | inactive | inactive | inactive
24 | NC(=O)CCC(NC(=O)CNC(=O)Nc1cccc(C(F)(F)F)c1)C(=O)O (stereo not drawn) | 93% (active) | 1% | 4 | 97% (active) | inactive | inactive | inactive | inactive
25 | O=C(Nc1ccc(Cn2ncc(N3CCCNCC3)c(Cl)c2=O)cc1)Nc1ccc(OCc2ccccc2)cc1 | 32% | 15% | 5 | 90% (active) | inactive | inactive | inactive | inactive
26 | COc1c(C2CCN(CCN3CCC(NC(=O)c4ccc(-c5ccc(C(F)(F)F)cc5)cc4)CC3)CC2)ccc2c1CCCC2 | 35% | 42% | 0 | 82% (active) | inactive | inactive | inactive | inactive
27 | CCC[C@@H]([C@@H](CC(C)C)C(=O)N[C@@H](CCCCNC(=O)c1cccc(OC)c1)C(=O)Nc1nccs1)N(O)C=O | 99% (active) | 5% | -4 | 100% (active) | inactive | inactive | inactive | inactive
28 | CN(C)CCN(Cc1ccccc1-c1ccc(CNCCc2ccccc2)cc1)C(=O)NC1CCCCC1 | 89% (active) | 98% (active) | -1 | 88% (active) | inactive | inactive | inactive | inactive
29 | Clc1cc(Nc2ncnc3sc(C#C[C@H]4CCCN4)cc23)ccc1OCc1cccnc1Cl | 93% (active) | 9% | -3 | 101% (active) | inactive | inactive | inactive | inactive
30 | CCCCCN1CCCC(NS(=O)(=O)c2ccc(C(=O)Nc3cccc(C(F)(F)F)c3)cc2)C1 (stereo not drawn) | 3% | 30% | 5 | 97% (active) | inactive | inactive | inactive | inactive
31 | N#Cc1cncc(-c2nc3c(N4CCCC(N)C4)cccc3n2CCNCc2ccccc2)c1 (stereo not drawn) | 1% | 8% | -1 | 101% (active) | inactive | inactive | inactive | inactive
32 | Cn1c(N)c(C(=O)CSc2ncc(-c3ccc(F)cc3)n2Cc2ccccc2)c(=O)n(C)c1=O | 66% (active) | 11% | 1 | 88% (active) | inactive | inactive | inactive | inactive
33 | OCCN1CCN(Cc2cccc(-c3ccc(-c4nc5ccc(C(F)(F)F)cc5[nH]4)s3)c2)CC1 | 98% (active) | 42% | -5 | 101% (active) | inactive | inactive | inactive | inactive
34 | NC1CCN(Cc2ccc(-c3ccc(-c4nc5ccccc5[nH]4)cc3)cc2)C1 (stereo not drawn) | 100% (active) | 34% | -5 | 101% (active) | inactive | inactive | inactive | inactive
35 | OCC1CCN(Cc2ccc(-c3ccc(-c4nc5ccc(F)cc5[nH]4)s3)cc2)CC1 | 98% (active) | 14% | -3 | 101% (active) | inactive | inactive | inactive | inactive
36 | O=C(Cn1c(CCc2cccc(F)c2F)nc(=O)c2ccccc21)N(Cc1ccc(-c2ccc(C(F)(F)F)cc2)cc1)C1CCN(C2CCSCC2)CC1 | 93% (active) | 97% (active) | 0 | 99% (active) | inactive | inactive | inactive | inactive
37 | CCCCCCCCc1c(C)[nH]c(C)c(Br)c1=O | 92% (active) | -5% | 7 | 96% (active) | inactive | inactive | inactive | inactive
38 | c1ccc(CCNCc2cccc(-c3ccc(CNc4ccc5ncccc5c4)cc3)c2)cc1 | 27% | 43% | -2 | 93% (active) | inactive | inactive | inactive | inactive
39 | Cc1cccc2[nH]c(-c3cccc(-c4cccc(NC(=O)CC5NC(=O)c6ccccc65)c4)c3)nc12 (stereo not drawn) | 49% | 8% | -1 | 92% (active) | inactive | inactive | inactive | inactive
40 | CC(C)(C)Oc1ccc(C[C@@H]2NC3(C(=O)N(Cc4ccc(Cl)c(Cl)c4)c4ccccc43)C3C(=O)N(c4ccc(Br)cc4)C(=O)C32)cc1 (stereo partly drawn) | 25% | 1% | 6 | 86% (active) | inactive | inactive | inactive | inactive
41 | Cc1cc(-c2ccc(CN3Cc4ccccc4C3)cc2)ccc1S(=O)(=O)NCCN1CCCC1 | 10% | 49% | -4 | 94% (active) | inactive | inactive | inactive | inactive
